High-throughput results deposited in PubChem by Broad Institute.
CASP6 VEID inh – caspase-6 (human) enzyme inhibition | purified caspase-6, Z-VEID-R110 cleavage fluorescence | inhibition, % at 12.5 µM | 350,000 compounds, 0.53% hits | P55212;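 active = mean inhibition across replicates at least about 35%, with every replicate also reaching that limit, limit read from the data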;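 also: 0% = median of neutral control wells and 100% = no fluorescence left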
Target sequence (P55212 24-179 limits assumed): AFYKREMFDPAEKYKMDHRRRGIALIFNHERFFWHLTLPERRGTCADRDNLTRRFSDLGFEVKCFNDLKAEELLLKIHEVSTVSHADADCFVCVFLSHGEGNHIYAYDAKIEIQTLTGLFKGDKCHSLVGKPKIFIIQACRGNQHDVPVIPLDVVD
Target sequence (P55212 194-293 limits assumed): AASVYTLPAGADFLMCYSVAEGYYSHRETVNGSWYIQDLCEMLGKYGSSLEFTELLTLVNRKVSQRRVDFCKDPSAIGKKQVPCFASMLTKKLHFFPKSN
HIV Env fusion – inhibitors of HIV Env-mediated cell fusion; HeLa-JRFL Env/CEM21 cell fusion, luciferase; inhibition, % at 12.3 µM; 360,000 compounds, 1.1% hits; AID 651610;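 active = mean replicate inhibition score of at least 50 and every replicate individually at or above 50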;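 also: 0% = plate neutral controls and 100% = maraviroc near 300 nM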
CFTR F508del cor – correctors of CFTR F508del function in bronchial epithelial cells; CFBE cells, YFP halide quenching; stimulated with forskolin plus potentiator P3; % fluorescence drop versus neutral controls; AID 720511; 350,000 compounds, 0.36% hits; activity (quench increase), % at 7.58 µM;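 active = mean added fluorescence quench of at least 8% versus neutral control, with both replicates also reaching 8%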;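 also: cells transiently co-express mutant CFTR-F508del with the halide-sensitive YFP; corrector assay measuring rescue of mutant channel to the surface after 24 h compound exposure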
PglD DTNB – PglD (C. jejuni) enzyme inhibition | purified PglD enzyme, DTNB colorimetric CoA detection | inhibition, % at 12.5 µM | 360,000 compounds, 0.098% hits | AID 602405; in the data active = inhibition above about 16%, passing the limit was not always enough
NSD2 inh – blocks human histone methyltransferase NSD2; inhibition, % at 12.5 µM; 310,000 compounds, 0.54% hits; O96028; NSD2 peptide methylation, AlphaScreen, 120 min; in the data active = inhibition above about 50%
ALR H2O2 inh – blocks human ALR sulfhydryl oxidase activity; P55789; purified ALR, DTT oxidation, H2O2 HRP-luminol luminescence; inhibition, % (no concentration beside the values); 290,000 compounds, 3.8% hits; AID 485317;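 active = mean replicate inhibition above about 79%, with every replicate also reaching it, limit read from the data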
Target sequence (P55789 whole entry, looked up): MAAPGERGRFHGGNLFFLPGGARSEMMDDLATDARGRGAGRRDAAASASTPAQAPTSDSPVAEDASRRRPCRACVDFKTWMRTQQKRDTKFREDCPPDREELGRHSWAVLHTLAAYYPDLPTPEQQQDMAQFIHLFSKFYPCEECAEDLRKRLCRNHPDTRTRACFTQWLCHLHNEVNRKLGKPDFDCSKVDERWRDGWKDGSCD
Starred values were filed as active, the others as inactive; nt = no result shown; [ ] = another dose, or the depositor's remark. In the library only some 4.1% were active in any assay of this set; here they are far more common.

SMILES	CASP6 VEID inh	HIV Env fusion	CFTR F508del cor	PglD DTNB	NSD2 inh	ALR H2O2 inh
CC(=O)Nc1ccc2c(c1)C(C)(C)C(C)N2C (stereo unspecified)	0	15	-1	nt	-6	99*
CS(=O)(=O)c1ccc(Sc2nc3ccccc3s2)c([N+](=O)[O-])c1	nt	nt	nt	6	0	3
Cc1ccc(C(=O)Sc2cccccc2=O)cc1	16	20	2	1	30	99*
CCCN1[C@@H]2Cn3c(ccc(/C=C/c4ccccc4)c3=O)[C@H]1[C@@H](C(=O)NCc1ccccn1)[C@@H]2CO	1	nt	-1	0	nt	nt
COc1ccccc1N1CCN(S(=O)(=O)/C=C/c2ccccc2)CC1	nt	nt	nt	1	-4	-2
COc1ccc(S(=O)(=O)Nc2cc(Sc3ncn[nH]3)c(O)cc2C)cc1	1	-13	-1	5	-1	98*
COc1ccc(CCOC(=O)c2ccc(NC(=O)CC#N)cc2)cc1	4	5	-2	-1	-2	89*
CSCc1ccc(C(=O)NC2CC(C)(C)Cc3c2cnn3-c2ccc(F)cc2)o1 (stereo unspecified)	-1	4	-1	-2	2	94*
CC[n+]1c(/C=C2\Sc3ccccc3N2C)ccc2cccc(C)c21	10	77*	18*	1	20	nt
Cc1ccc(-c2nc(COC(=O)C3=NN(c4ccccc4)C(=O)CC3)cs2)cc1	-1	-26	0	-6	-6	99*
CN(C(=O)CSc1ccc2c(c1)OCCO2)c1ccccc1	-1	-48	-2	2	-1	38
Cc1ccc(NC(=O)CN2C(=O)S/C(=C\c3cc(C)n(C)c3C)C2=O)cc1	nt	-147	nt	-2	nt	3
CCN1[C@@H]2c3ccc(-c4cccc(F)c4)c(=O)n3C[C@@H]2[C@@H](CO)[C@@H]1C(=O)OC	0	nt	2	nt	nt	nt
C[C@H](CO)N1C[C@H](C)[C@H](CN(C)C(=O)Nc2ccccc2F)Oc2cc(-c3ccc(C(=O)N(C)C)cc3)ccc2S1(=O)=O	1	-4[16.7 µM]	1	-2	nt	nt
O=C(C[C@H]1C[C@@H]2c3cc(NC(=O)Nc4ccc(C(F)(F)F)cc4)ccc3O[C@@H]2[C@@H](CO)O1)NCc1ccc2c(c1)OCO2	0	23[16.7 µM]	2	1	nt	nt
C[C@@H]1CN([C@H](C)CO)C(=O)c2cccc(NC(=O)Nc3ccc(C(F)(F)F)cc3)c2O[C@H]1CN(C)C(=O)Nc1cccc2ccccc12	-2	78*[16.7 µM]	4	-3	nt	nt
COc1ccc(CNC(=O)c2cccc(N(C)C)c2)cc1	nt	-61	nt	3	3	83*
CCC(C)NS(=O)(=O)c1ccc(S(=O)(=O)N2CCCC3(CCCCC3)C2)cc1 (stereo unspecified)	3	77*	nt	-4	-1	-2
Cc1ccc(C(=O)CCc2ccc(N)cc2)cc1	0	-12	-2	6	-2	99*
COc1ccc(NC(=O)c2sccc2SCc2cccc(C(F)(F)F)c2)cc1	nt	80*	nt	1	0	-24
COC(=O)c1c(NC(=O)CSc2n[nH]c(N)n2)sc(C)c1C	nt	-46	nt	1	0	0
O=C(Nc1ccc(N2CCN(C(=O)c3ccc(Cl)cc3)CC2)cc1)c1ccc2c(c1)OCCO2	nt	86*	nt	-4	6	-6
Cc1noc(C)c1NC(=O)N(C)C[C@H]1Oc2cc(C#CCC3CCCC3)ccc2S(=O)(=O)N([C@@H](C)CO)C[C@@H]1C	0	nt	10*	1	nt	nt
O=C(C[C@H]1C[C@@H]2c3cc(NC(=O)Nc4ccccc4)ccc3O[C@@H]2[C@H](CO)O1)NCC(F)(F)F	2	nt	1	5	nt	nt
Cc1cccc(COCC(Cc2ccccc2)N2CCN(C(=O)c3cccc(C)c3)CCC2=O)c1 (stereo unspecified)	3	51	0	-1	nt	nt
SMILES	CASP6 VEID inh	HIV Env fusion	CFTR F508del cor	PglD DTNB	NSD2 inh	ALR H2O2 inh
COc1ccc([C@H]2[C@H](C(=O)C(C)(C)C)N3N=Cc4ccccc4C3C23C(=O)OC(C)(C)OC3=O)cc1 (stereo partly specified)	nt	nt	nt	-5	1	95*
Oc1ccc(/C=N/NC(=S)N2CCOCC2)cc1	-4	-19	-3	nt	-35	99*
CC(=O)N1[C@@H](CO)[C@@H]2c3ccccc3N(C(=O)c3ccccc3)C[C@@H]21	1	nt	3	0	nt	nt
Cc1cccc([C@@H]2[C@@H]3C(=O)N(Cc4ccccc4)C(=O)[C@@H]3[C@]3(CC(C)C)C(=O)N(c4cccc(Cl)c4)C(=O)N23)c1	1	55*	3	-2	nt	nt
CCSc1ncc(/C=N/Nc2ccccc2)n1C	nt	nt	nt	-9	3	99*
Cn1c(-c2ccc(Cl)cc2)ccc(C#N)c1=O	nt	75*	nt	nt	-3	-1
Cn1c(CCNC(=O)c2ccccc2Cl)n[nH]c1=S	nt	nt	nt	-3	-2	96*
O=C(O)c1cc(S(=O)(=O)Nc2ccc(N3CCCCC3)cc2)ccc1Cl	16	-2	0	-3	5	98*
O=c1[nH]c(/C=C\c2cccc(Cl)c2)nc(O)c1[N+](=O)[O-]	17	-18	0	-3	6	98*
CCC(=O)N1CC[C@@H]2[C@H]1c1cc(-c3ccccc3F)ccc1N(C)[C@@H]2CO	0	nt	-4	2	nt	nt
Cc1nc2nc(-c3ccc(F)cc3)cn2nc1C	1	0	1	nt	1	-10
COc1ccc(C(=O)CSc2nc(=O)n3ccc(C)cc3n2)cc1	-5	7	0	-4	-3	nt
S=c1[nH]nc(-c2ccco2)n1/N=C/C(Cl)=C/c1ccccc1	4	-59	-4	6	11	97*
Cc1cc(C(=O)CSc2nnnn2-c2ccccc2)c(C)n1CCc1ccccc1	nt	-32	nt	-1	-3	-3
CCCn1cc(C(CC(=O)O)C(=O)O)c2ccccc21 (stereo unspecified)	nt	-9	nt	nt	14	1
Cc1ccc(OC(=O)N(C)C[C@@H]2OCc3cn(nn3)CCCC(=O)N([C@H](C)CO)C[C@@H]2C)cc1	nt	nt	0	nt	nt	nt
CO[C@@H]1CN(C)C(=O)c2cc(NC(=O)C3CCC3)ccc2OC[C@H](C)NC[C@H]1C	-3	nt	-2	-3	nt	nt
CCOC(=O)C(=NC(C)CC)NNc1ccc(Br)cc1 (stereo unspecified)	6	11	-2	nt	0	99*
O=C(NN=C1CCCC1)c1cc(Br)ccc1O	-2	nt	-2	-1	0	75
O=C(CCNC(=O)c1ccccc1Cl)NCCC1=CCCCC1	11	58*	3	1	nt	nt
CCCSc1cc(NCCOC(C)=O)c([N+](=O)[O-])c2nonc12	nt	-4	nt	nt	-1	-16
Cc1cccc(-n2c(N)cc(=O)[nH]c2=S)c1C	nt	nt	nt	3	1	-1
CCN1C(=O)[C@H]2[C@@H](c3ccc(-c4ccc(Cl)c(Cl)c4)cc3)N[C@@](C)(C(=O)OC)[C@H]2C1=O	5	8	8.2*	1	nt	1
